Source: paper PMC13083723 (Patterns, 2026)
Hit rate of the full screen: of about 5,400 compounds, about 190 (3.5%) showed an effect of 50% or more. The sample as a whole holds a higher share of strong results than the screen did.

These compounds were tested on Vero-E6 (assay: primary screen, phospholipidosis by LipidTOX staining; higher = more effect of the substance). Details: 10 µM.
Method in brief: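 Single-concentration screen at 10 μM, with DMSO 0.1 v/v % and amiodarone 10 μM as controls. Read-out is LipidTOX Red phospholipid staining, which tolerates aldehyde fixation, in Vero-E6 cells.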

First: Fc1cc(F)c2c(c1)[C@H]1C=CC[C@H]1C(c1cccnc1)N2 (mixture of isomers)
Second: C[C@]12CC[C@H](O)CC1=CC[C@@H]1[C@@H]2CC[C@]2(C)C(c3cccnc3)=CC[C@@H]12
The result_ITMP of the first is lower: -14.4% for the first, -5.26% for the second.

Going from `O=S(=O)([O-])CCS` to `CC(C)(O)CC(=O)[O-]`, the result_ITMP falls from -2.99% to -6.24%.

First: OC[C@H]1O[C@@](CO)(O[C@H]2O[C@H](CO)[C@@H](O)[C@H](O)[C@H]2O)[C@@H](O)[C@@H]1O
Second: C[C@H]1[C@H](OC(=O)CCC(=O)O)O[C@@H]2O[C@@]3(C)CC[C@H]4[C@H](C)CC[C@@H]1[C@@]24OO3
The result_ITMP of the first is lower: -5.71% for the first, 7.77% for the second.

First: CN(C)CCC(c1ccc(Cl)cc1)c1ccccn1 (stereo not shown) [R4A_0004036_001 / SPE_A04553218]
Second: CN(C)CCNc1nc2cc(O)ccc2c2c1C(=O)c1ccccc1-2
The result_ITMP of the first is lower: 16% for the first, 76.7% for the second.

Going from `C[CH2][Hg][S]c1ccccc1C(=O)[O-]` to `Cc1c(-c2ccc(-c3ccccc3F)cc2)nc2ccc(F)cc2c1C(=O)[O-]`, the result_ITMP falls from 6.82% to 5.08%.

First: O=C([O-])C(=O)[O-].[NH-][C@@H]1CCCC[C@H]1[NH-].[Pt+4]
Second: c1cc2c(cc1C1CCCCC1)c1c3n2CCNC3CCC1 (stereo not shown)
The result_ITMP of the first is lower: 22.9% for the first, 84.2% for the second.

Going from `COc1cc2c(NC3CCN(C4CCCCC4)CC3)nc(N3CCCN(C(C)C)CC3)nc2cc1OCCCN1CCCCC1` to `COc1cc2c(NC3CCN(C(C)C)CC3)nc(C3CCCCC3)nc2cc1OCCCN1CCCC1`, the result_ITMP rises from -1.55% to 60.7%.

Compared with `COc1cc2c(NC3CCN(C(C)C)CC3)nc(N3CCC(F)(F)CC3)nc2cc1OCCCN1CCCC1`, `COc1cc2c(N3CCN(C(=O)Nc4ccc(OC(C)C)cc4)CC3)ncnc2cc1OCCCN1CCCCC1` is higher in result_ITMP: 8.94% for the first, 23% for the second.

First: C[C@]12CC[C@H](O)C[C@H]1CC[C@@H]1[C@@H]2CC[C@]2(C)[C@@H](c3ccc(=O)oc3)C[C@H]3O[C@]132
Second: C#C[C@]1(O)CC[C@H]2[C@@H]3CCC4=CC(=O)CC[C@@H]4C3CC[C@@]21CC (stereo partly shown)
The result_ITMP of the first is lower: -2.23% for the first, -2.07% for the second.

Going from `Nc1ncnc2[nH]cnc12` to `COc1cc2ncnc(Nc3ccc(F)c(Cl)c3)c2cc1OCCCN1CCOCC1`, the result_ITMP rises from -2.75% to -1.05%.

Compared with `C/C(=N\NC(=S)NNC(=S)Nc1ccccc1Cl)c1ccccn1`, `CC(=O)Nc1ccc(NC(=S)NC(=O)c2ccc(C(C)(C)C)cc2)cc1` is higher in result_ITMP: -0.18% for the first, 2.55% for the second.

`C1CCC(N/C(=N/C23CC4CC(CC(C4)C2)C3)N2CCOCC2)CC1` and `C[C@H](/C=C/[C@H](C)C(C)(C)O)[C@H]1CC[C@H]2/C(=C/C=C3C[C@@H](O)C[C@H](O)C3)CCC[C@]12C` are the same in result_ITMP: -0.26% for the first, -0.26% for the second.

Going from `C=C1C(=O)O[C@H]2[C@H]1CC/C(C)=C/CC[C@@]1(C)O[C@@H]21` [R4A_0002204_002 / SPE_K34851558] to `Cc1ccc2c(c1)c1c3n2CCNC3CCC1` (stereo not shown), the result_ITMP rises from 16.6% to 51.5%.

Going from `c1cc(OCCN2CCCCC2)cc(-c2n[nH]c3ccc(-c4ncn[nH]4)cc23)c1` to `C1=C/COCc2cc(ccc2OCCN2CCCC2)Nc2nccc(n2)-c2cccc(c2)COC/1`, the result_ITMP rises from -0.52% to 78.8%.

Going from `CN1C/C=C/CCOc2cccc(c2)-c2ccnc(n2)Nc2cccc(c2)C1` to `Cc1ccccc1C(c1ccccc1C)N1C2CCC1CC(O)(c1ccccc1)C2` (stereo not shown), the result_ITMP falls from -2.04% to -2.82%.

First: CN(C)CCCCC(=O)Nc1ccc(NC(=S)NC(=O)c2ccc(C(C)(C)C)cc2)cc1
Second: CC(=O)Nc1ccc(C(=O)NC(C)(C)C)cc1
The result_ITMP of the first is higher: 147% for the first, -9.36% for the second.

Compared with `O=C1[C@@H]2[C@H]3CC[C@H](C3)[C@@H]2C(=O)N1C[C@@H]1CCCC[C@H]1CN1CCN(c2nsc3ccccc23)CC1`, `CC1(C)S[C@@H]2[C@H](NC(=O)[C@H](NC(=O)N3CCN(S(C)(=O)=O)C3=O)c3ccccc3)C(=O)N2[C@H]1C(=O)[O-]` is lower in result_ITMP: 3.52% for the first, -2.91% for the second.

Going from `COc1cccc(Nc2ncnn3ccc(CN4CC[C@@H](N)[C@H](O)C4)c23)c1` to `N[C@@H]1[C@H]2CN(c3nc4c(cc3F)c(=O)c(C(=O)O)cn4-c3ccc(F)cc3F)C[C@@H]12`, the result_ITMP falls from 59% to 0.39%.

Going from `CSCC[C@H](NC(=O)[C@H](CC(C)C)NC(=O)CNC(=O)[C@H](Cc1ccccc1)NC(=O)[C@H](Cc1ccccc1)NC(=O)[C@H](CCC(N)=O)NC(=O)[C@H](CCC(N)=O)NC(=O)[C@@H]1CCCN1C(=O)[C@H](CCCCN)NC(=O)[C@@H]1CCCN1C(=O)[C@@H](N)CCCNC(=N)N)C(N)=O` to `COc1cc(Nc2c(C#N)cnc3cc(OCCCN4CCN(C)CC4)c(OC)cc23)c(Cl)cc1Cl`, the result_ITMP rises from -6.88% to 68%.

First: Cc1cc2c(cc1CC(=O)c1sccc1S(=O)(=O)[N-]c1onc(C)c1Cl)OCO2
Second: O=C1OC2(c3cc(I)c([O-])c(I)c3Oc3c2cc(I)c([O-])c3I)c2c(Cl)c(Cl)c(Cl)c(Cl)c21
The result_ITMP of the first is higher: -1.86% for the first, -9.57% for the second.
